From the supplement of paper PMC11732987, “Enantioselective OTUD7B fragment discovery through chemoproteomics screening and high-throughput optimisation” (Communications Chemistry, 2025)

Tests used:
Assay in all cases: log2 ratio of Biotin-Ahx-Ub-VS probe labelling (fragment/DMSO); higher = less target engagement (more negative = stronger competition), active = hit call of the paper (q ≤ 0.05, log2 ratio ≤ -1)
Conditions in all cases: compound concentration: 200 uM; treatment time: 3 h
USP19 = biological target: T1, USP19 (UniProt O94966)
T1 sequence (whole entry): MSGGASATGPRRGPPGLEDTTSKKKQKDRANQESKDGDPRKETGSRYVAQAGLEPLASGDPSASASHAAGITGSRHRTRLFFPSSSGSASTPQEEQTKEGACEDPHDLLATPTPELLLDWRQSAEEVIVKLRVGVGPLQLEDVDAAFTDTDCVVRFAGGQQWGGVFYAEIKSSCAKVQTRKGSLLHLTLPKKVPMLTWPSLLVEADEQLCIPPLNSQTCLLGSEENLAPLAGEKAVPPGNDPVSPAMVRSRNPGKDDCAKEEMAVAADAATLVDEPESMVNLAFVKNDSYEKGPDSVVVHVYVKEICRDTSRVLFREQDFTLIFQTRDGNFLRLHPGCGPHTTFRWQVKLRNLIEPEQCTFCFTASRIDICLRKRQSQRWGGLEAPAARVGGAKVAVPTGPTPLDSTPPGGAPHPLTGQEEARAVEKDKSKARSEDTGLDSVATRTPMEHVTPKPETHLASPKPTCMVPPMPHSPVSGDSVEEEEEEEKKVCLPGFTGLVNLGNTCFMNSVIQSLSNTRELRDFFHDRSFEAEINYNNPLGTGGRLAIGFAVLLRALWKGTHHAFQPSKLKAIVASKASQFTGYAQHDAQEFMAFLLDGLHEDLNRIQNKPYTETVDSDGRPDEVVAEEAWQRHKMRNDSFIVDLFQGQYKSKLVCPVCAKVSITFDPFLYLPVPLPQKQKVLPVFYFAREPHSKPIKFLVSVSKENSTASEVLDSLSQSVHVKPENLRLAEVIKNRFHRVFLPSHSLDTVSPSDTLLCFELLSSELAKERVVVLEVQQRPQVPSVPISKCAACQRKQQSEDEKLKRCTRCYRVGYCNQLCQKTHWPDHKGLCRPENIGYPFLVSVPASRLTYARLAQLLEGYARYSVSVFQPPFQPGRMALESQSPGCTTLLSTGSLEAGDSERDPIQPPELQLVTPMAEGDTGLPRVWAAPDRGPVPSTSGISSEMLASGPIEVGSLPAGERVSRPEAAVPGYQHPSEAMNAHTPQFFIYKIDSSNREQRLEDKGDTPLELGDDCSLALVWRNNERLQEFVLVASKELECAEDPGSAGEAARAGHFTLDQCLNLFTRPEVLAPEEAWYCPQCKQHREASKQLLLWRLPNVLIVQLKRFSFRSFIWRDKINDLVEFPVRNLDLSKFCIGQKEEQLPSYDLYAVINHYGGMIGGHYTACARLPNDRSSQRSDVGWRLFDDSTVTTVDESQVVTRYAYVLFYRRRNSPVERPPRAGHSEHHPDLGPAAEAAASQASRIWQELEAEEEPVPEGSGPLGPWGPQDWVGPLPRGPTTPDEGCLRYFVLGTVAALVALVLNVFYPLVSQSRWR
How it was run: (§1)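 Each value is an average log2 ratio of fragment to vehicle, tested by unpaired t-test. The underlying Spectronaut label-free quantities were global-median-normalised, and only proteins with ≥2 unique peptides were included. Triplicate HEK293T lysate samples (495 µg) were exposed to fragment at 200 µM or vehicle for 3 h, then to Biotin-Ahx-Ub-VS at 0.5 µM final for 1 h, before NeutrAvidin enrichment of labelled DUBs, LysC and trypsin digestion, and diaPASEF LC-MS/MS.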

USP22 = biological target: T2, USP22 (UniProt Q9UPT9)
T2 sequence (whole entry): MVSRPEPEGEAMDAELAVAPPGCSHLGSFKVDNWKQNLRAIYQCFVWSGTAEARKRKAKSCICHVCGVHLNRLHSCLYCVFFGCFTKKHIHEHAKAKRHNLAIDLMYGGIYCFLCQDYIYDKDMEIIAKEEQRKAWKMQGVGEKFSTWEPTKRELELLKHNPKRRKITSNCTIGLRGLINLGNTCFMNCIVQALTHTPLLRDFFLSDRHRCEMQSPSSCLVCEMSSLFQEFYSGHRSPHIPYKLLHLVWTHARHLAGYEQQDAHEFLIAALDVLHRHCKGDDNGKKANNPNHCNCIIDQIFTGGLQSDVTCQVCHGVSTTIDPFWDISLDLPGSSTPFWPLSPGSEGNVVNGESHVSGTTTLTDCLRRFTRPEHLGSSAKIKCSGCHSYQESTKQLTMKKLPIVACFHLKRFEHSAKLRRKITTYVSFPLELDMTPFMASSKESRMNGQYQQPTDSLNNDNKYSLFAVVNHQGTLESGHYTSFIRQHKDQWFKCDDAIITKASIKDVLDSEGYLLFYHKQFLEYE
How it was run: as §1

USP24 = USP24 (UniProt Q9UPU5)
How it was run: as §1

USP25 = biological target: T3, USP25 (UniProt Q9UHP3)
T3 sequence (whole entry): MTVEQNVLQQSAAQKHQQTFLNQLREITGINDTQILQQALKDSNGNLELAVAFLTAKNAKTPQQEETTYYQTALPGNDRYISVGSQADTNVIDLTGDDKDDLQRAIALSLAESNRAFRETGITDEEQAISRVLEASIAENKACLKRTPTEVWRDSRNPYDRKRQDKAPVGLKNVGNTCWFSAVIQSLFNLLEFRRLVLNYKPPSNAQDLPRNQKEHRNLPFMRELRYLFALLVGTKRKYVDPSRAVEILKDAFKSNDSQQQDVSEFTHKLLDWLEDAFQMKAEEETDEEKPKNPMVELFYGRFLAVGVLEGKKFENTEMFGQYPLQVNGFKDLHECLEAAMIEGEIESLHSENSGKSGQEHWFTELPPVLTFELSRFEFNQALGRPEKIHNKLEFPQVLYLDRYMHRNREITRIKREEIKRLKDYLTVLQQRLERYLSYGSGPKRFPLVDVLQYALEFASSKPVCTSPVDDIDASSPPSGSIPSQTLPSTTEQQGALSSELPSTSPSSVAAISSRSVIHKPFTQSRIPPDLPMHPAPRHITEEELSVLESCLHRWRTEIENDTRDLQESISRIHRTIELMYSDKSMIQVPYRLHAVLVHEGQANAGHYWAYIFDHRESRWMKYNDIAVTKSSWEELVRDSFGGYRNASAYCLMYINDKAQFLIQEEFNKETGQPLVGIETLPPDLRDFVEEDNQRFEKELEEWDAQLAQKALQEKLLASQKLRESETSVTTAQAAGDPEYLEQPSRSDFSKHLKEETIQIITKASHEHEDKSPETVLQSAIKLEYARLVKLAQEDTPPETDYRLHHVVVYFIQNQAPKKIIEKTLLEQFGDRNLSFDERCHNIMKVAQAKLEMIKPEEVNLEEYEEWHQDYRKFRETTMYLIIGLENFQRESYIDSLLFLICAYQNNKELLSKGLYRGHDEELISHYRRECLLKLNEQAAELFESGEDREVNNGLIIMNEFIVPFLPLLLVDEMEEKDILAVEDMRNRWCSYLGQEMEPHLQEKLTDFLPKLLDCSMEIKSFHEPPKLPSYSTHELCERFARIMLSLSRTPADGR
How it was run: as §1

USP28 = biological target: T4, USP28 (UniProt Q96RU2)
T4 sequence (whole entry): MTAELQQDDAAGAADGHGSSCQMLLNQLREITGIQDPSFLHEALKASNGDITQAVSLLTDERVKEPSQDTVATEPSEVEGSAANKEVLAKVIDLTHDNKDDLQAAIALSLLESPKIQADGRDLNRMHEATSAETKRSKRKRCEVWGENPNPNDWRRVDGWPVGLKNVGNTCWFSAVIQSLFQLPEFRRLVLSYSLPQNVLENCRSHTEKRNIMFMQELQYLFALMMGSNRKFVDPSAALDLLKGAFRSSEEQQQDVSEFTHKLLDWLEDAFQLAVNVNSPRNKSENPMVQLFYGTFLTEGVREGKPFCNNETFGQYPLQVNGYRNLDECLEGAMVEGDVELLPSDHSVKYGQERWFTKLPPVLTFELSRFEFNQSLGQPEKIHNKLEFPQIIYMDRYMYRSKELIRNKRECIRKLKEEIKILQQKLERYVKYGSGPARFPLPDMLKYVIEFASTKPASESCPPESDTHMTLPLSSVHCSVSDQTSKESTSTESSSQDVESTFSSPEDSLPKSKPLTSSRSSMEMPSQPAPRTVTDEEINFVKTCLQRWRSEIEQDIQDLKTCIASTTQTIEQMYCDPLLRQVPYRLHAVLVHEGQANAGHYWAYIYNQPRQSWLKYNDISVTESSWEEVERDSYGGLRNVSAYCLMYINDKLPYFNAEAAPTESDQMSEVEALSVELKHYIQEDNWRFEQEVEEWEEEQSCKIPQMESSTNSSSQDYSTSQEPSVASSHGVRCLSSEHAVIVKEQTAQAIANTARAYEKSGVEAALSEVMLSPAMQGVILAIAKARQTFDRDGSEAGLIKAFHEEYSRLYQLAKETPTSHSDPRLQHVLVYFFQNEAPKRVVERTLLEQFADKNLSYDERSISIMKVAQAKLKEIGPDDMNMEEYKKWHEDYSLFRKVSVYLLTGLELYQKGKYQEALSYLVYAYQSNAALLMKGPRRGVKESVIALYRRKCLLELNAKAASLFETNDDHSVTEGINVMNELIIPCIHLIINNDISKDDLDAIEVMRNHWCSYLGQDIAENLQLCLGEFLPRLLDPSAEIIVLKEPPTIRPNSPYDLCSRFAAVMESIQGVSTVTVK
How it was run: as §1

Measured: log2 ratio of Biotin-Ahx-Ub-VS probe labelling

Sequence of USP24 (Q9UPU5 whole entry): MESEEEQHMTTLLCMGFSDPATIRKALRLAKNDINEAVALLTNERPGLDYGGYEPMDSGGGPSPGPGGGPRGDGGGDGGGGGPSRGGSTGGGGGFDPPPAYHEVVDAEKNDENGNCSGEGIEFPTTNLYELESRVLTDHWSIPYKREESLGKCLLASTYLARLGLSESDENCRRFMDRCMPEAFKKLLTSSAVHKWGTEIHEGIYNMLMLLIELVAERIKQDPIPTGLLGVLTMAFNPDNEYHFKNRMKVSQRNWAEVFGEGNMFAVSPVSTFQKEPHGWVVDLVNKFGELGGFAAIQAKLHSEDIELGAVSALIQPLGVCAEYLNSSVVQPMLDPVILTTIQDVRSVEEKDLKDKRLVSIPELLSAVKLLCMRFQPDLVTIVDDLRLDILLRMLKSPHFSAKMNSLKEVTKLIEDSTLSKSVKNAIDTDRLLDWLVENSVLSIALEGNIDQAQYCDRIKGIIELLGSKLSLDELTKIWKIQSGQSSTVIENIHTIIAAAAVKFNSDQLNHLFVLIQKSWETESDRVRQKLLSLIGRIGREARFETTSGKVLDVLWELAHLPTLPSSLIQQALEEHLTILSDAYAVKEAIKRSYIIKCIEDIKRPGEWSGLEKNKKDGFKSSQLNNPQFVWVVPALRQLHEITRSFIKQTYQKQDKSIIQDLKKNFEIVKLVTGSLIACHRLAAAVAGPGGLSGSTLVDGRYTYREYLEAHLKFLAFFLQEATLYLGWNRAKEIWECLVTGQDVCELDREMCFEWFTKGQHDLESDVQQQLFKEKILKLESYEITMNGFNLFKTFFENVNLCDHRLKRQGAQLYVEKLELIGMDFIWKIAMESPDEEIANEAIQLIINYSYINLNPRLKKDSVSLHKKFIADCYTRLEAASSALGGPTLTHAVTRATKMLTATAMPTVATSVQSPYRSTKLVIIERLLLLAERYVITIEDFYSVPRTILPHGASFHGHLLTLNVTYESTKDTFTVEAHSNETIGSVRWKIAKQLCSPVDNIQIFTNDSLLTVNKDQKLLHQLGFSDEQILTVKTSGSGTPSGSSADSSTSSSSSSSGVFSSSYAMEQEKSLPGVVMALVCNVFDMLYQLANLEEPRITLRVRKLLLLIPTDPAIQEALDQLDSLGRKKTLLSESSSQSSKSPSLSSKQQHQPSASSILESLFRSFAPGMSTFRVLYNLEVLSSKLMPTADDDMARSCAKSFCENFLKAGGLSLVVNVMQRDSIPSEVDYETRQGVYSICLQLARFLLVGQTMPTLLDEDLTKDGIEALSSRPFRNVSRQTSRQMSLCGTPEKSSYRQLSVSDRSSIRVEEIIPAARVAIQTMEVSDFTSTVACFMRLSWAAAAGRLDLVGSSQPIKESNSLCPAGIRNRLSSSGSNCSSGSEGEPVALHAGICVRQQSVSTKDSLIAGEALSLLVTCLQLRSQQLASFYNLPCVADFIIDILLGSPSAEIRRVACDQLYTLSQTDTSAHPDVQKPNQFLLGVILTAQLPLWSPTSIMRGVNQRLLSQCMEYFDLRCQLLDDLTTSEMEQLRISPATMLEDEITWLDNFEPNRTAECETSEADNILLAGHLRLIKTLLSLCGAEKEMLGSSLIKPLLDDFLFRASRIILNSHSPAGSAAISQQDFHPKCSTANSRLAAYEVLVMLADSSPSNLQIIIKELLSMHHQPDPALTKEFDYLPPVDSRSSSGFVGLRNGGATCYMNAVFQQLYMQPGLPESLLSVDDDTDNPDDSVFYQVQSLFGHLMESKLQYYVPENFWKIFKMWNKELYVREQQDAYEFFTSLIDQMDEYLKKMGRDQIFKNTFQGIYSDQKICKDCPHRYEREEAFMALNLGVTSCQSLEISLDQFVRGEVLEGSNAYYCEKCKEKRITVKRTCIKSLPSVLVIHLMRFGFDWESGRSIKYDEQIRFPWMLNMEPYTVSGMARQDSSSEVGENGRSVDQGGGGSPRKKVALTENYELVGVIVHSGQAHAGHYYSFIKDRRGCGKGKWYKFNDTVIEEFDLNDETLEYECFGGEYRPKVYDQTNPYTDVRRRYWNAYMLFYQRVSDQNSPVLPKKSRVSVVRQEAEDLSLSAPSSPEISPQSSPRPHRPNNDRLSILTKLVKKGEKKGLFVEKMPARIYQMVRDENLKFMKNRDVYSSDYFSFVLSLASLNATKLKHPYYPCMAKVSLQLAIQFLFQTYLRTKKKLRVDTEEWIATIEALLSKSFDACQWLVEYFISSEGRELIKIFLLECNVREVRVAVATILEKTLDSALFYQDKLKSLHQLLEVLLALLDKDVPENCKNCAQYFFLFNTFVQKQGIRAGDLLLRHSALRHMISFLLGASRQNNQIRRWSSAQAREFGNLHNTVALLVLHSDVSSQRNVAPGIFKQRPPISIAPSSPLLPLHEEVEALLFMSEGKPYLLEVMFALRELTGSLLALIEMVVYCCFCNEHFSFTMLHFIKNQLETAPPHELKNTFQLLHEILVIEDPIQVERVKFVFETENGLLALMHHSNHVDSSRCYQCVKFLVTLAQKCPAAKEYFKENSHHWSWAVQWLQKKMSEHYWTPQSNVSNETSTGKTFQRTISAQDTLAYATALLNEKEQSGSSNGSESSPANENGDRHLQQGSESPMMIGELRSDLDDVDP

Cc1cccc(C)c1NC(=O)CCl
inactive: USP19 -0.0774 | USP22 0.0867 | USP24 -0.266 | USP25 -0.436 | USP28 -0.794
